# Only some compounds are listed: those with a hit (about 1.1% of all), similar ones and a draw of the others.
# VACV Venus inh: inhibitors of vaccinia virus (Venus reporter) | AID 720580 | Vaccinia virus Venus reporter expression, fluorescence | Potency, µM (series often up to 36.5 µM), hits mostly inhibitors | actives 0.46% (n = 330,000); calls by dose curve; tested in A549 cells; also: nearly all actives have a fitted effect of over 30% in size
# AmpC inh detg: AmpC beta-lactamase inhibition with detergent present; P00811; AmpC hydrolysis of nitrocefin, absorbance 480 nm, 0.01% Triton; Potency, µM (titrated, usually from 114 µM), hits mostly inhibitors; actives 0.041% (n = 370,000); AID 485294; also: nearly all actives have a fitted effect of over 25% in size
# Target sequence (P00811 whole entry, looked up): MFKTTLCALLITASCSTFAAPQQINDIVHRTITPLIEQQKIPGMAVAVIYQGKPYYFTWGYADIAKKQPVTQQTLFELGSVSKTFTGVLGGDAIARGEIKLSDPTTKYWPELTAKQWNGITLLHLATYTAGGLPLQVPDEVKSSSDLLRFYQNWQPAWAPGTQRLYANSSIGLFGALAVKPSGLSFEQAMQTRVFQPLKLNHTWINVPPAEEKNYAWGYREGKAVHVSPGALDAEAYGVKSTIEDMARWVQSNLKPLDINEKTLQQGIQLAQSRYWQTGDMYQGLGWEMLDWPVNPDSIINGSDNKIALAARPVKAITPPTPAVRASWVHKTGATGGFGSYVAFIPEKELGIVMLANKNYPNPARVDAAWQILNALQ
#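 20 mM phosphate pH 7.0 + 0.01% (detergent screen) or 0.0001% Triton X-100; 5.3 nM AmpC reagent; cpd preinc 15 min RT; nitrocefin (800 uM stock) to start; A480 q20 s × 4 min; Activity was normalised to no-enzyme and no-compound control wells.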
# AmpC inh no detg: inhibitors of E. coli AmpC beta-lactamase without detergent. actives 0.52% (n = 330,000). AID 485341. P00811. AmpC nitrocefin hydrolysis, absorbance 480 nm, 0.0001% Triton. Potency, µM (titrated, usually from 57.1 µM), most hits filed as inhibitors; also: nearly all actives have a fitted effect of over 20% in size
#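 AmpC (5.3 nM in the dispensed reagent) in 20 mM phosphate pH 7.0 with 0.01% (detergent screen) or 0.0001% Triton X-100 was preincubated with compounds for 15 min at room temperature. Nitrocefin was then added from an 800 uM solution, and hydrolysis was followed at 480 nm.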
# Vaccinia mCherry: inhibitors of vaccinia virus infection (mCherry reporter signal); AID 720579; Potency, µM (doses to about 36.5 µM), actives largely listed as inhibitors; Vaccinia virus mCherry reporter infection, fluorescence; actives 0.63% (n = 310,000); calls by dose curve; tested in A549 cells; also: nearly all actives have a fitted effect of over 35% in size
# Numbers stand for hits; i = inactive; ? = inconclusive; nt = not tested or not shown. Unless noted, calls follow the shape of the dose curve; as a rule, active = well fitted curve in the direction sought with a large enough effect; inconclusive = small, poorly fitted or top-dose-only effect, or another doubt; inactive = no such curve, though single readings can be large; an effect the other way counts as inactive or inconclusive.
SMILES,VACV Venus inh,AmpC inh detg,AmpC inh no detg,Vaccinia mCherry
CC12CCC(O)CC1CCC1C2CCC2(C)C(C3=CC(=O)OC3)CCC12O (stereo not drawn),0.89µM,nt,nt,?
O=C(Nc1nc2ccccc2n1CCOc1ccccc1)c1ccco1,?,i,i,nt
Cn1c(=O)[nH]c(=O)c2c1nc(CN1CCN(c3cccc(Cl)c3)CC1)n2Cc1ccccc1Cl,?,?,44.7µM,i
O=C(CSc1nc2nc(-c3cccs3)cc(C(F)(F)F)c2c(=O)[nH]1)Nc1c(F)c(F)c(F)c(F)c1F,i,i,i,i
CC(=O)OC(C)(C)/C=C/C(=O)[C@](C)(O)C1[C@H](O)C[C@@]2(C)C3CC=C4C(C[C@H](O)C(=O)C4(C)C)[C@]3(C)C(=O)C[C@]12C (stereo partly drawn),2.51µM,nt,i,0.501µM
COc1ccc(NC(=O)CSc2nc(N)c(C(=O)Nc3ccc(N(C)C)cc3)s2)cc1,?,i,i,nt
COC(=O)c1ccc(CN(c2ccccn2)S(=O)(=O)c2ccccc2)cc1,i,i,i,i
COc1ccc(C(=O)NCC2Cc3cc(F)cc(-c4cncnc4)c3O2)cc1 (stereo not drawn),i,nt,nt,i
CCc1nnc(NC(=O)CC(CN(C)S(=O)(=O)c2ccccc2)c2ccccc2)s1 (stereo not drawn),i,?,39.8µM,i
Nc1nn2c(-c3ccccc3)cc(=O)[nH]c2c1N=Nc1ccc(Br)cc1,?,i,i,16µM
CCCOC(=O)C1C2C=CC3(CN(c4ccc(Cl)c(F)c4)C(=O)C13)O2 (stereo not drawn),i,i,7.08µM,i
Cc1ccccc1-c1cc2c(c(OC3CCOC3)c1)OCCN(C(=O)Cn1cccn1)C2 (stereo not drawn),i,nt,nt,i
Ic1ccc(Nc2nc(NCCN3CCOCC3)nc(N3CCOCC3)n2)cc1,i,nt,nt,?
N#CC1=C(N)OC2=C(CCC/C2=C/c2ccoc2)C1c1ccoc1 (stereo not drawn),nt,i,0.282µM,nt
O=C(Nc1ccc([N+](=O)[O-])cc1)Nc1nc(-c2ccc(Cl)s2)cs1,5.62µM,?,i,?
O=C([C@@H]1C[C@@H](Sc2nc3ccccc3[nH]2)CN1Cc1c(F)cccc1F)N1CCOCC1,i,nt,nt,i
CCN1CCN(C(=O)c2cc(NC(=O)COC)cc3nc(-c4ccncc4)n(C)c23)CC1,i,nt,nt,i
O=C(c1cc(-c2ccccc2)on1)N1CCOc2ccc(CN3CCOCC3)cc2C1,i,nt,nt,i
CCOc1ccc(C2C(C#N)=C(N)SC(N)=C2C#N)cc1OCC,nt,i,i,nt
COc1cc(=O)n2c(c1C(=O)N(C)Cc1cscn1)CCN(C(=O)c1cccc(C)c1C)CC2,i,nt,nt,i
CCN(CC)c1ccc(/C=N/NC(=O)c2c(Cl)cnn2C)c(O)c1,?,i,i,1.1µM
Cc1ccc(N=C2NC(=O)/C(=C/C=C/c3ccco3)S2)cc1,i,i,i,i
Cc1ccc(NC(=O)OCc2ccccc2S(C)=O)cc1 (stereo not drawn),i,?,i,i
CC[C@@H](C)CCCCC(=O)N[C@H](CCN)C(=O)N[C@@H](C(=O)N[C@H](CCN)C(=O)N[C@@H]1CCNC(=O)C([C@@H](C)O)NC(=O)[C@@H](CCN)NC(=O)[C@@H](CCN)NC(=O)[C@@H](CC(C)C)NC(=O)[C@@H](Cc2ccccc2)NC(=O)[C@@H](CCN)NC1=O)[C@@H](C)O (stereo partly drawn),i,nt,nt,i
CCOc1cc(C=C(C#N)C#N)ccc1Oc1ccc([N+](=O)[O-])cn1,nt,i,i,nt
SMILES,VACV Venus inh,AmpC inh detg,AmpC inh no detg,Vaccinia mCherry
COC(=O)[C@@H]1CCCN1Cc1ccc2c(c1)CN(Cc1ccccc1)CCO2,i,nt,nt,i
CCC(=O)N[C@@H]1c2ccccc2C2(CCN(Cc3[nH]c4c(Cl)cccc4c3C)CC2)[C@H]1OC,i,nt,nt,i
CC1CCCN(CCS(=O)(=O)c2ccccc2)C1 (stereo not drawn),?,nt,nt,10µM
O=C1C2Sc3[nH]c(=O)sc3C(c3ccccc3)C2C(=O)N1c1ccccc1 (stereo not drawn),i,i,18µM,i
COc1cc(/C=N/NC(=O)c2ccncc2)ccc1OC(=O)c1cccc(Br)c1,i,i,i,i
O=C1NC(=O)N(Cc2ccc(F)cc2)C(=O)/C1=C/c1cccs1,i,i,i,i
C=CS(=O)(=O)N(Cc1ccccc1Br)[C@H](CO)Cc1ccccc1,1.12µM,nt,nt,?
Cc1ccc2oc3c(c(=O)c2c1)C(c1cccc(O)c1)N(c1ccccn1)C3=O (stereo not drawn),i,i,3.5µM,i
OC[C@@H]1CN(Cc2ccc(-c3ccccc3)cc2)C[C@H](n2cnc3c(NCc4ccncc4)ncnc32)O1,?,nt,nt,10µM
O=S(c1ccc2ccccc2c1)c1cnns1 (stereo not drawn),10µM,i,i,nt

# Assay outcomes from PubChem BioAssay.
